NPC1 promoter act – activators of NPC1 promoter; hit rate 2.4% among 320,000; AID 485313; Huh7 NPC1 promoter luciferase reporter, 24 h; Potency, µM (series often up to 9.22 µM), for the others: at the top dose activation, hits mostly activators; note: % of control where 0% means no effect; nearly all actives have a fitted effect of over 60% in size
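Quantitative HTS used a cell-based reporter: Huh7 cells stably bearing the NPC1 promoter upstream of luciferase were treated with compounds for 24 h, and promoter activation was read as luminescence.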
SMN2 splice up – enhancers of SMN2 splice variant expression. HEK293 SMN2-luciferase splicing reporter, luminescence, 30-36 h. Potency, µM (top dose mostly 46.1 µM), inactives show at the top dose activity change, positive = activation, actives largely listed as activators. hit rate 2.8% among 210,000; note: % of control where 0% means no effect; nearly all actives have a fitted effect of over 55% in size
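HEK293 cells carry an SMN2 minigene-luciferase reporter in which exon 7 inclusion puts luciferase in frame. Cells were seeded at 2000 cells/well, attached for 10-12 hours, then exposed to compounds for 30-36 hours at 37C before ONE-Glo luminescence.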
ELG1 genotox – inducers of genotoxicity in HEK293T ELG1-luciferase cells; AID 504466; hit rate 1.3% among 330,000; HEK293T ELG1-luciferase reporter, luminescence, 16 h; Potency, µM (top dose mostly 46 µM), inactives show at the top dose activity change, positive = activation, actives largely listed as activators; note: % of control where 0% means no effect; nearly all actives have a fitted effect of over 60% in size
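DMSO vehicle served as control against compound-treated ELG1-luciferase HEK293T cells; exposure lasted 16 hr at 37 °C and 5% CO2, followed by ONE-Glo luminescence detection after 30 min.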
FLuc modulator – inhibits or activates purified firefly luciferase, miR-21 counter-screen; Potency, µM (doses to about 57.5 µM), for inactives: at the top dose activity change, negative = inhibition, hits mostly inhibitors; purified FLuc, Km substrates, luminescence inhibition; AID 588342; hit rate 6.9% among 360,000;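 note: plate controls were vehicle for no effect and reference inhibitor for full effect; nearly all actives have a fitted effect of over 55% in size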
Target sequence (P08659 whole entry, looked up): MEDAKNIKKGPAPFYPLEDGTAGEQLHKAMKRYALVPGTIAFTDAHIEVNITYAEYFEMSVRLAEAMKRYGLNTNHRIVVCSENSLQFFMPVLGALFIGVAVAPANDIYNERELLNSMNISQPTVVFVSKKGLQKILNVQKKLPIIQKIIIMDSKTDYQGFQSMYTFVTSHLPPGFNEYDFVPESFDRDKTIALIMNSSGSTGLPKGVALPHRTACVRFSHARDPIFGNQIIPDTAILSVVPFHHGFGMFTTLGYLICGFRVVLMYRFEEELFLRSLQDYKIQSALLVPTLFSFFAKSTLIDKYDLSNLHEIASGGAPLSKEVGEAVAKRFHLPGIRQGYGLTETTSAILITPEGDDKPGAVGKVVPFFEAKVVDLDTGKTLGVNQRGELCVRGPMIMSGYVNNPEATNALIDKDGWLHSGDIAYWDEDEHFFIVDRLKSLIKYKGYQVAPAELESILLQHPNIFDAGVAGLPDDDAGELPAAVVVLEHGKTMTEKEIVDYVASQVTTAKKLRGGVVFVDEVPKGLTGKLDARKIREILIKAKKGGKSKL
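Purified P. pyralis luciferase, 10 nM final, with Km-level 10 uM D-luciferin and 10 uM ATP in 50 mM Tris acetate pH 7.5, 10 mM Mg acetate, 0.01% Tween-20, 0.05% BSA; 6-point qHTS titration about 60 µM downward; luminescence read.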
ELG1 repair inh – blocks ELG1-dependent DNA repair in HEK293T cells; HEK293T ELG1-luciferase reporter, luminescence, 16 h; DNA damage induced by 5-fluorouridine; Potency, µM (top dose mostly 46.1 µM), without a hit: at the highest dose activity change, negative = inhibition, most hits filed as inhibitors; hit rate 2.3% among 330,000; note: % is set by controls: 0 for no effect and ±100 for the full control effect; nearly all actives have a fitted effect of over 55% in size
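Step one: seed 2,000 cells per well. Step two: pin-transfer compound or DMSO alongside 5-fluorouridine. Step three: incubate 16 hr, 37 °C, 5% CO2. Step four: add ONE-Glo, wait 30 min, read luminescence.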
Rab9 promoter act – activators of Rab9 promoter; Huh7 Rab9 promoter-luciferase reporter, luminescence, 24 h; Potency, µM (highest dose often 9.22 µM), inactives show at the top dose activation, negative = inhibition, actives largely listed as activators; hit rate 2.8% among 320,000; note: % of control where 0% means no effect; nearly all actives have a fitted effect of over 60% in size
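Cells were plated at 1500 per well in reduced-serum medium with 10% FBS and left 2 h. Compound in DMSO was then added for 24 h at 37 °C. Reporter signal was read by luminescence after 10 min with luciferase detection reagent.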
Numbers without * were called inactive; ? = inconclusive; . = no result given. Shown are actives, neighbours in structure and some others; about 9.2% of the full set was active somewhere. Calls come from the whole dose curve; as a rule, active = well fitted curve in the direction sought with a large enough effect; inconclusive = small, poorly fitted or top-dose-only effect, or another doubt; inactive = no such curve, though single readings can be large; an effect the other way counts as inactive or inconclusive. Potency is the fitted concentration of half-maximal effect.

SMILES | NPC1 promoter act | SMN2 splice up | ELG1 genotox | FLuc modulator | ELG1 repair inh | Rab9 promoter act
Cc1cccc(C(=O)Nc2cccc(C(=O)OCc3cc(=O)n4nc(C(C)C)sc4n3)c2)c1 | . | . | . | -19.9% | . | .
COc1cc(CCC(=O)Nc2sccc2C#N)cc(OC)c1OC | -1.2% | . | -17.5% | 0.9% | 23.1µM* | -1.1%
Cc1ccc(/C=N/NC(=O)c2ccncc2)cc1 | -0.6% | . | -4.7% | ? | 8.0% | 5.7%
Nc1nn(-c2cccc(F)n2)cc1-c1ccccc1 | 2µM* | 14.1µM* | 2.91µM* | 3.01µM* | ? | 0.631µM*
Fc1ccccc1Nc1nc(N2CCOCC2)nc(N2CCOCC2)n1 | 0.9% | . | -5.7% | -0.5% | 5.8µM* | -1.1%
COc1ccc(C(=O)COC(=O)c2ccc3c(c2)NC(=O)CS3)c(OC)c1 | -7.7% | . | -12.1% | -5.7% | ? | -2.7%
Cc1cccc(NC(=O)C2=C(O)c3ccccc3N(C)S2(=O)=O)c1 | 0.6% | 14.0% | -2.2% | 16.9µM* | 11.2% | 0.6%
CC1CCCN(C(=O)COC(=O)Cc2c(F)cccc2Cl)C1 (stereo not given) | ? | . | ? | 16.9µM* | ? | ?
Cc1ccc(CN2CCSc3ccc(C(=O)Nc4ccc(Cl)cc4)cc32)cc1 | . | 11.2µM* | . | ? | . | .
CCC(=O)Nc1nc2ccc3sc(C)nc3c2s1 | ? | 15.5% | ? | 6.75µM* | 4.6% | ?
COc1ccc(-c2cc3nc(C)c(CCC(=O)NC(C)c4ccccc4)c(C)n3n2)c(OC)c1 (stereo not given) | . | -5.3% | . | -8.9% | . | .
COc1ccc(Nc2nc(-c3ccc4c(c3)NC(=O)CO4)cs2)cc1 | 8.5% | -63.9% | -10.0% | ? | 16.4µM* | 17.8%
Cc1ccccc1C(=O)Nc1ccc2c(c1)OCO2 | 0.447µM* | 0.794µM* | 1.64µM* | 4.78µM* | ? | 0.447µM*
O=C(COC(=O)c1cccc(Br)c1)NCc1ccco1 | . | . | 2.1% | . | 8.7% | .
COc1cc(S(=O)(=O)N2CCOCC2)ccc1NC(=O)c1cc2c(s1)CCC2 | -1.4% | 6.3% | -1.9% | 6.2% | -26.9% | -8.0%
Cc1ccc(-c2nnc(SCc3ccccc3F)o2)cc1 | 0.794µM* | 11.2µM* | 8.2µM* | ? | ? | 0.891µM*
COc1cccc(Cn2cccc(NC(=O)Nc3ccccc3C)c2=O)c1 | -6.8% | . | -6.7% | 4.6% | -14.8% | 0.2%
COc1cc(C(=O)Nc2ccc3ccccc3c2)cc(OC)c1OC | -20.5% | . | ? | 19µM* | 27.5% | -0.1%
Cc1nn(-c2ccc(F)cc2)c(-n2cccc2)c1C(=O)N1CCN(c2ccccc2F)CC1 | . | . | . | -10.0% | . | .
COCCNC(=O)C(c1ccc(C)o1)N(Cc1ccco1)C(=O)c1snc(C(N)=O)c1N (stereo not given) | -3.4% | -1.5% | -2.0% | -0.1% | -28.0% | -0.8%
Nc1c(C(=O)c2ccccc2)oc2ccc([N+](=O)[O-])cc12 | 3.55µM* | . | 14.8% | ? | ? | 3.55µM*
COc1ccc(OCC(=O)Nc2sc3c(c2C(=O)NCC2CCCO2)CCC3)cc1 (stereo not given) | -0.3% | -18.6% | 0.0% | -8.8% | 16.4µM* | -3.7%
CC(CNC(=O)c1csc2c1CCCCC2)c1ccccc1 (stereo not given) | . | 11.2µM* | . | 15.1µM* | . | .
O=C(CSc1cn(CC(=O)N2CCCCC2)c2ccccc12)NCc1ccccc1 | . | . | . | -7.5% | . | .
COc1ccccc1NC(=O)c1ccc2oc(=O)c(S(=O)(=O)c3ccccc3)cc2c1 | . | -6.3% | . | 5.6% | . | .
SMILES | NPC1 promoter act | SMN2 splice up | ELG1 genotox | FLuc modulator | ELG1 repair inh | Rab9 promoter act
COc1cc(OC)nc(-n2ncc(Br)c(Br)c2=O)n1 | -35.9% | -107.1% | -15.6% | 4.6% | 4.61µM* | -43.1%
CCOc1cc(/C=N/NC(=O)c2cc(C)n(-c3ccc(F)cc3)c2C)ccc1O | -4.8% | . | -2.5% | ? | ? | -3.7%
O=C(Nc1ccccc1)Nc1nccs1 | 16.1% | ? | -0.8% | 23.9µM* | ? | 24.8%
Cc1nn(C)c2c1c(-c1ccccc1)cc(=O)n2Cc1ccccc1Cl | . | . | . | -1.4% | . | .
CS(=O)(=O)Nc1cccc(-c2cnc3ccccc3n2)c1 | 3.16µM* | . | ? | 19µM* | ? | 4.47µM*
COc1cccc(-c2nc3ccc([N+](=O)[O-])cc3o2)c1 | ? | 15.8µM* | ? | 1.51µM* | ? | 2.24µM*
Cc1ccc(NC(=O)COc2ccccc2[N+](=O)[O-])nc1 | 3.16µM* | 2.82µM* | 0.3% | 2.13µM* | ? | 0.794µM*
COc1ccc(C(=O)Nc2nc(-c3nnn(-c4cc(OC)ccc4OC)c3C)ns2)cc1 | . | . | . | -11.6% | . | .
COc1cccc(-c2nc(-c3ccccc3)no2)c1 | ? | 11.2µM* | ? | ? | ? | ?
COc1cccc(C(=O)NNC(=O)c2cccnc2)c1 | -2.6% | . | -1.1% | 4.0% | -0.3% | 0.4%
COc1cc(SC)ccc1C(=O)Nc1c(C)cccc1C | -5.7% | -16.9% | 1.0% | -8.2% | 2.2% | -1.6%
C=CC[C@H](CC(=O)N(CCO)Cc1ccccc1)C(=O)N[C@@H](COC(=O)[C@H](CC=C)CC(=O)OC(C)(C)C)Cc1c[nH]c2ccccc12 | . | . | -4.8% | . | 23.1µM* | .
COc1cc(-c2nnc(SCC(=O)Oc3ccc(C)cc3C)o2)cc(OC)c1OC | . | . | . | -11.5% | . | .
CC(C)C(=O)Nc1ccc(C(=O)Nc2nnc(C(C)(C)C)s2)cc1 | -2.6% | 11.6% | 0.6% | -7.1% | -2.4% | -1.7%
CCC(=O)N1CCN(c2nc3c(C)cccc3s2)CC1 | . | . | . | -2.3% | . | .

Screens (PubChem)
